About 79,000 compounds went through this panel and 15% of them were active in at least one assay; those are over-represented in the sample as a whole. Calls of active or inactive are those of the source. Rule as the data show it: active = growth inhibition above about 70%; inactive = the rest.
Assays:
[1] = NCI Yeast Anticancer Drug Screen. Data for the rad50 strain (AID 155);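 also: 0% = growth of vehicle-only cultures of the same strain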; details: S. cerevisiae rad50 strain growth inhibition, stronger effect = higher value
How it was run: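 Vehicle-treated cultures provide the reference for the growth inhibition reported for compound-exposed, repair-deficient yeast.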

[2] = NCI Yeast Anticancer Drug Screen. Data for the mec2-1 strain (AID 157); details: S. cerevisiae mec2-1 strain, stronger effect = higher value
How it was run: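 Growth inhibition is read against vehicle-treated controls after compound exposure of the mec2-1 yeast strain, which is defective in DNA damage repair or cell cycle control.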

[3] = NCI Yeast Anticancer Drug Screen. Data for the sgs1 mgt1 strain (AID 161);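 also: 0% = growth of cultures given vehicle only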; details: S. cerevisiae sgs1 mgt1 strain, stronger effect = higher value
How it was run: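 Growth of a repair-deficient yeast mutant was monitored after compound treatment and expressed as inhibition relative to vehicle-treated cultures.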

[4] = NCI Yeast Anticancer Drug Screen. Data for the cln2 rad14 strain (AID 165);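 also: 0% = growth equal to vehicle treated cultures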; details: S. cerevisiae cln2 rad14 strain, stronger effect = higher value
How it was run: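 Growth inhibition, relative to vehicle-treated controls, is the read-out. The test organism is a yeast strain with defined genetic alterations, cln2 rad14.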

[5] = NCI Yeast Anticancer Drug Screen. Data for the bub3 strain (AID 167); details: S. cerevisiae bub3 mutant strain, stronger effect = higher value
How it was run: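 Mutant yeast screening strain plus compound; vehicle-treated cultures serve as the 0% inhibition reference.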

[6] = NCI Yeast Anticancer Drug Screen. Data for the mlh1 rad18 strain (AID 175); details: S. cerevisiae mlh1 rad18 strain growth inhibition, stronger effect = higher value
How it was run: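 Cells of a genetically altered yeast strain, deficient in DNA damage repair, were treated with compound. Their growth was then compared with that of vehicle-treated cultures to give inhibition.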

[7] = at 5.0 µM (retest, dose inferred, filed as 0.5)
[8] = at 50.0 µM (retest, dose inferred, filed as 5.0)

Measured: growth inhibition

O=C(/C=C/C=C/c1ccccc1)c1ccco1
active: [1]; at 50.0 µM 83% | [2]; at 50.0 µM 90.3% | [3]; at 50.0 µM 91.7% | [5]; at 50.0 µM 91.9% | [6]; at 50.0 µM 76%
inactive: [1]; [7] -7% | [1]; [8] -16% | [2]; [7] 14% | [2]; [8] 5% | [3]; [7] -10% | [3]; [8] 28% | [4]; [7] 4% | [4]; [8] 28% | [4]; at 50.0 µM 50.4% | [5]; [7] -6% | [5]; [8] 57% | [6]; [7] -19% | [6]; [8] 44%

O=c1ccccn1CCc1cccc2cc(O)ccc12
active: [5]; at 50.0 µM 71%
inactive: [1]; [7] -3% | [1]; [8] -1% | [1]; at 50.0 µM 12.9% | [2]; [7] -2% | [2]; [8] 4% | [2]; at 50.0 µM 9.25% | [3]; [7] -3% | [3]; [8] -3% | [3]; at 50.0 µM 10.6% | [4]; [7] -1% | [4]; [8] -12% | [4]; at 50.0 µM -12.3% | [5]; [7] 0% | [5]; [8] 4% | [6]; [7] -3% | [6]; [8] 3% | [6]; at 50.0 µM 23.2%

COC(=O)c1ccccc1C#Cc1ccccc1C(=O)OC
inactive: [1]; [7] -1% | [1]; [8] -1% | [1]; at 50.0 µM 66.8% | [2]; [7] -2% | [2]; [8] 2% | [2]; at 50.0 µM 54.3% | [3]; [7] -2% | [3]; [8] 1% | [4]; [7] -2% | [4]; [8] -7% | [4]; at 50.0 µM 12.9% | [5]; [7] 3% | [5]; [8] 4% | [6]; [7] -3% | [6]; [8] -5% | [6]; at 50.0 µM 50%
active: [3]; at 50.0 µM 89% | [5]; at 50.0 µM 83.5%

COc1ccc(C(=O)Nc2ccc(O)c(=O)cc2)cc1
active: [1]; at 50.0 µM 93.5% | [3]; at 50.0 µM 73.3% | [5]; at 50.0 µM 87.4% | [6]; [8] 77%
inactive: [1]; [7] 2% | [1]; [8] 42% | [2]; [7] 38% | [2]; [8] 59% | [2]; at 50.0 µM 17.8% | [3]; [7] 25% | [3]; [8] 66% | [4]; [7] 14% | [4]; [8] 2% | [4]; at 50.0 µM -60.6% | [5]; [7] 16% | [5]; [8] 15% | [6]; [7] 21% | [6]; at 50.0 µM 55.6%

c1ccc(CCc2c[nH]c3ccccc23)cc1
active: [3]; at 50.0 µM 72.5% | [5]; at 50.0 µM 87.5%
inactive: [1]; [7] -7% | [1]; [8] -1% | [1]; at 50.0 µM 59.6% | [2]; [7] 0% | [2]; [8] 0% | [2]; at 50.0 µM 27.5% | [3]; [7] -7% | [3]; [8] 12% | [4]; [7] -52% | [4]; [8] -2% | [4]; at 50.0 µM 5.9% | [5]; [7] -14% | [5]; [8] 41% | [6]; [7] -8% | [6]; [8] 43% | [6]; at 50.0 µM 49%

CC(C)(Sc1cc(Cl)c(Cl)c(Cl)c1)C(=O)OCCN1CCOCC1
active: [1]; [7] 78% | [1]; [8] 98% | [1]; at 50.0 µM 98.2% | [2]; [7] 77% | [2]; [8] 98% | [2]; at 50.0 µM 99.6% | [3]; [7] 87% | [3]; [8] 98% | [3]; at 50.0 µM 99.4% | [4]; [8] 96% | [4]; at 50.0 µM 98.3% | [5]; [7] 76% | [5]; [8] 92% | [5]; at 50.0 µM 99.2% | [6]; [8] 98% | [6]; at 50.0 µM 97.5%
inactive: [4]; [7] 59% | [6]; [7] 67%

CC(=O)OCC1(O)OCC(OC(C)=O)C(OC(C)=O)C1OC(C)=O (configuration not stated)
inactive: [1]; [7] 18% | [1]; [8] -21% | [1]; at 50.0 µM 12.2% | [2]; [7] -15% | [2]; [8] -20% | [2]; at 50.0 µM -2.6% | [3]; [7] -4% | [3]; [8] 9% | [3]; at 50.0 µM 12.6% | [4]; [7] 27% | [4]; [8] -36% | [4]; at 50.0 µM -2.65% | [5]; [7] 6% | [5]; [8] -25% | [5]; at 50.0 µM 7.9% | [6]; [7] -4% | [6]; [8] -14% | [6]; at 50.0 µM 12.9%

Cc1ccc2c(ccc3c[n+]4c5ccccc5ccc4n32)c1
active: [1]; [7] 96% | [1]; [8] 99% | [1]; at 50.0 µM 99.4% | [2]; [7] 92% | [2]; [8] 99% | [2]; at 50.0 µM 99.5% | [3]; [7] 95% | [3]; [8] 100% | [3]; at 50.0 µM 98.7% | [4]; [7] 94% | [4]; [8] 99% | [4]; at 50.0 µM 97.3% | [5]; [7] 93% | [5]; [8] 99% | [5]; at 50.0 µM 99.3% | [6]; [7] 95% | [6]; [8] 99% | [6]; at 50.0 µM 99.2%

O=C(CC(c1ccccc1Cl)C(C(=O)O)c1ccccc1)c1ccccc1 (configuration not stated)
active: [1]; [8] 72% | [1]; at 50.0 µM 81% | [2]; [8] 71% | [2]; at 50.0 µM 71.7% | [3]; [8] 72% | [3]; at 50.0 µM 92.5% | [4]; [8] 83% | [4]; at 50.0 µM 91.5% | [6]; [8] 78% | [6]; at 50.0 µM 92.1%
inactive: [1]; [7] 4% | [2]; [7] 4% | [3]; [7] 6% | [4]; [7] 6% | [5]; [7] -4% | [5]; [8] 67% | [5]; at 50.0 µM 43.6% | [6]; [7] -1%
